The text below walks through data of ChEMBL document CHEMBL1961873, “Compounds: GSK PKIS; Assays: Nanosyn kinase panel” (2012).

Each structure is given as a SMILES string.

The target of assay [1] is Mitogen-activated protein kinase 3 (Homo sapiens) (UniProt P27361). As to conditions: at 1 µM.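 Further: values are mean percent inhibition of MAPK3.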
The target of assay [2] is SRSF protein kinase 3 (Homo sapiens) (UniProt Q9UPE1). As to conditions: at 0.1 µM.
Assay [3] has the same target. To be noted: at 1 µM.
Assay [4] concerns the target Mitogen-activated protein kinase 14 (Homo sapiens) (UniProt Q16539). To be noted: at 0.1 µM.
The target is the same in assay [5]. To be noted: at 1 µM.
Assay [6] has as its target Mitogen-activated protein kinase 11 (Homo sapiens) (UniProt Q15759). To be noted: at 0.1 µM.
Assay [7] has the same target. To be noted: at 1 µM.
Assay [8] has as its target T1, Mitogen-activated protein kinase 13 (Homo sapiens) (UniProt O15264).
T1 sequence (whole entry): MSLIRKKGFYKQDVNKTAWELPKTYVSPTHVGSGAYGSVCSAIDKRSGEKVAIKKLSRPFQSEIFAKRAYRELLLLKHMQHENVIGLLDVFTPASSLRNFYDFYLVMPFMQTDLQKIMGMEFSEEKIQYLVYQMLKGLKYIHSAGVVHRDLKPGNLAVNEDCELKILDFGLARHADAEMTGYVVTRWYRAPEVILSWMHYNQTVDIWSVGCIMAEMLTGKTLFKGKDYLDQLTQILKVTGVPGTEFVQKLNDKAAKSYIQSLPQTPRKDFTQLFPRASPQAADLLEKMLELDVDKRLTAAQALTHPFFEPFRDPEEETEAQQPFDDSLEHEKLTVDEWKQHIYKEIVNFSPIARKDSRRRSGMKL
To be noted: at 0.1 µM.

Assay [9] deals with T1, Mitogen-activated protein kinase 13 (Homo sapiens). As to conditions: at 1 µM.
The target of assay [10] is T2, Mitogen-activated protein kinase 12 (Homo sapiens) (UniProt P53778).
T2 sequence (whole entry): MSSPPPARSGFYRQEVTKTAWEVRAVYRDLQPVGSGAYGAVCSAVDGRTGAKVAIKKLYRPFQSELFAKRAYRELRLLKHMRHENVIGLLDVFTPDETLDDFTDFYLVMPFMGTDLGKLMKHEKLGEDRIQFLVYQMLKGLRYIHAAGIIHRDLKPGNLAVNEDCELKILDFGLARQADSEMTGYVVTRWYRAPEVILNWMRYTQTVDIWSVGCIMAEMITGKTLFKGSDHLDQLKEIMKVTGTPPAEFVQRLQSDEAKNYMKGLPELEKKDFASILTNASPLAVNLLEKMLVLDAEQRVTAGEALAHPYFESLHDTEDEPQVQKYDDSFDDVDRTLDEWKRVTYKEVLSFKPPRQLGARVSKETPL
As to conditions: at 0.1 µM.

Assay [11] has as its target T2, Mitogen-activated protein kinase 12 (Homo sapiens). As to conditions: at 1 µM.
For assay [12], the target named is SRSF protein kinase 1 (Homo sapiens) (UniProt Q96SB4). As to conditions: at 0.1 µM.
Assay [13] has the same target. As to conditions: at 1 µM.
The target of assay [14] is Phosphatidylinositol 4,5-bisphosphate 3-kinase catalytic subunit alpha isoform (Homo sapiens) (UniProt P42336). As to conditions: at 0.1 µM.
The target is the same in assay [15]. As to conditions: at 1 µM.
Assay [16] has as its target T3, Phosphatidylinositol 4,5-bisphosphate 3-kinase catalytic subunit delta isoform (Homo sapiens) (UniProt O00329).
T3 sequence (whole entry): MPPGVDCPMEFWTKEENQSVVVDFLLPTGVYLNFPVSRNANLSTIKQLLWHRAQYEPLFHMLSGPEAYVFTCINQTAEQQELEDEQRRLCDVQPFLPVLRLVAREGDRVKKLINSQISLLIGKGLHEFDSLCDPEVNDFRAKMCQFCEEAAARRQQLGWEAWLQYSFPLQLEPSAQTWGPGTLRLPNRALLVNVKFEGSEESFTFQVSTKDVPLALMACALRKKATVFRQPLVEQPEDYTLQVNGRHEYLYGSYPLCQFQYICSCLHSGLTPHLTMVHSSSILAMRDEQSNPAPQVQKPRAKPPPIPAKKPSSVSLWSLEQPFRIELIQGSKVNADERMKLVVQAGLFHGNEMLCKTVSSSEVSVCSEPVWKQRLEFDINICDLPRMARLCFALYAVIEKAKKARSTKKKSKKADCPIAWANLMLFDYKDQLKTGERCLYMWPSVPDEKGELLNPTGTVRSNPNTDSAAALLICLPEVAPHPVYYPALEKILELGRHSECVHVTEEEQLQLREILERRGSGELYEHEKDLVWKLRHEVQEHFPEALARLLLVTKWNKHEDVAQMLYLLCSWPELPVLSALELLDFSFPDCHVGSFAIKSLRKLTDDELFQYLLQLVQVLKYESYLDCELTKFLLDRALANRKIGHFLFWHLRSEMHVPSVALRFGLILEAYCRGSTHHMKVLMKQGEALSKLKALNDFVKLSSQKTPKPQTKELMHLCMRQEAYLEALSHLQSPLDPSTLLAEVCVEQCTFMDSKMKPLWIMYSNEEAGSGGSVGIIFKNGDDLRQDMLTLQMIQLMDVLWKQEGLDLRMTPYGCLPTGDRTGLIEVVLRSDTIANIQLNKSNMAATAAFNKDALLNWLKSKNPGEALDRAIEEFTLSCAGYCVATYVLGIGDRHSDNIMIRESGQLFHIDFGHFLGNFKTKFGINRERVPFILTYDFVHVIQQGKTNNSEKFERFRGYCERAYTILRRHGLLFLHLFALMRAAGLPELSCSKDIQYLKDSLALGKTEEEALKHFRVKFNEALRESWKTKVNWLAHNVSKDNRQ
As to conditions: at 0.1 µM.

Assay [17] deals with T3, Phosphatidylinositol 4,5-bisphosphate 3-kinase catalytic subunit delta isoform (Homo sapiens). As to conditions: at 1 µM.
For assay [18], the target named is Phosphatidylinositol 4-kinase beta (Homo sapiens) (UniProt Q9UBF8). As to conditions: at 0.1 µM.
The target is the same in assay [19]. As to conditions: at 1 µM.
Assay [20] concerns the target Sphingosine kinase 1 (Homo sapiens) (UniProt Q9NYA1). As to conditions: at 0.1 µM.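 Further: mean percent inhibition of SPHK1 activity, measured within the GSK PKIS screening panel.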

Sequence of Mitogen-activated protein kinase 3 (Homo sapiens) (P27361 whole entry): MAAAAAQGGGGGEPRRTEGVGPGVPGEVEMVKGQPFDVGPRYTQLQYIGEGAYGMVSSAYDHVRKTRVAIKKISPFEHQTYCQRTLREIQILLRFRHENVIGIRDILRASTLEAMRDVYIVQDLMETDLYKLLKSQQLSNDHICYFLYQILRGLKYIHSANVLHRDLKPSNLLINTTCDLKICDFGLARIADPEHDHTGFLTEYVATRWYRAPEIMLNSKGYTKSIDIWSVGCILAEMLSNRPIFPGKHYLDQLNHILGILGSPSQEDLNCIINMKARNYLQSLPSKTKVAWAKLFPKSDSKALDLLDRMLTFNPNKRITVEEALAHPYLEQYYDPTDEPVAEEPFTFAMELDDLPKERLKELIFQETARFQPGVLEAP
Sequence of Sphingosine kinase 1 (Homo sapiens) (Q9NYA1 whole entry): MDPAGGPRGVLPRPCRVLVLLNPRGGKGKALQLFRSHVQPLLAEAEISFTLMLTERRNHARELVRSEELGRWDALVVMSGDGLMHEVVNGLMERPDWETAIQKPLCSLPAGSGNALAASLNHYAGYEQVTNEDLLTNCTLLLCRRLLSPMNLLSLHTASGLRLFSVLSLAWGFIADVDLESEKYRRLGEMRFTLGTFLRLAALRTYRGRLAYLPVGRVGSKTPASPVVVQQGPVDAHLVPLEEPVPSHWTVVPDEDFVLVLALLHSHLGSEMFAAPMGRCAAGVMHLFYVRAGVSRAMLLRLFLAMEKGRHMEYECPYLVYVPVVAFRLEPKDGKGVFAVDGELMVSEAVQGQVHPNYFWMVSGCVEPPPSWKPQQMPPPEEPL
Sequence of Mitogen-activated protein kinase 11 (Homo sapiens) (Q15759 whole entry): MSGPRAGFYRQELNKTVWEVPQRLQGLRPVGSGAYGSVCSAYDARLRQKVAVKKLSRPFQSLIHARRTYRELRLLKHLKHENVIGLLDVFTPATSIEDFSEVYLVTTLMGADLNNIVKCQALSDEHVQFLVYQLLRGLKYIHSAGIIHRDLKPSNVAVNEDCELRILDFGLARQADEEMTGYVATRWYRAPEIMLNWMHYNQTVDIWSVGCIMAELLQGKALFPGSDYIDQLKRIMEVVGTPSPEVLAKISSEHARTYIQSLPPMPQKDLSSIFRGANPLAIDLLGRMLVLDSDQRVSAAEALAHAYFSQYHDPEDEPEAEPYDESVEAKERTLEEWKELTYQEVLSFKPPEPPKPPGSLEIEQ
Sequence of Mitogen-activated protein kinase 14 (Homo sapiens) (Q16539 whole entry): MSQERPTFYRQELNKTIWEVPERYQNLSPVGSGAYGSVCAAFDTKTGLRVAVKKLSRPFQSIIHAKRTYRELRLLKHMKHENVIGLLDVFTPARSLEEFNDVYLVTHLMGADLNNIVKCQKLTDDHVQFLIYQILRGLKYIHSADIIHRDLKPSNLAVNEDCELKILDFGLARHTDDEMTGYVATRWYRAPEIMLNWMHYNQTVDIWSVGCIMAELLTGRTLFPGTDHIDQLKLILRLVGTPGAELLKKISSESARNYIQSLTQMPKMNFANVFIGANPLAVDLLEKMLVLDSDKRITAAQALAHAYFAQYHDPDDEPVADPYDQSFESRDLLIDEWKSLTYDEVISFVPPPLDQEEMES
Sequence of SRSF protein kinase 3 (Homo sapiens) (Q9UPE1 whole entry): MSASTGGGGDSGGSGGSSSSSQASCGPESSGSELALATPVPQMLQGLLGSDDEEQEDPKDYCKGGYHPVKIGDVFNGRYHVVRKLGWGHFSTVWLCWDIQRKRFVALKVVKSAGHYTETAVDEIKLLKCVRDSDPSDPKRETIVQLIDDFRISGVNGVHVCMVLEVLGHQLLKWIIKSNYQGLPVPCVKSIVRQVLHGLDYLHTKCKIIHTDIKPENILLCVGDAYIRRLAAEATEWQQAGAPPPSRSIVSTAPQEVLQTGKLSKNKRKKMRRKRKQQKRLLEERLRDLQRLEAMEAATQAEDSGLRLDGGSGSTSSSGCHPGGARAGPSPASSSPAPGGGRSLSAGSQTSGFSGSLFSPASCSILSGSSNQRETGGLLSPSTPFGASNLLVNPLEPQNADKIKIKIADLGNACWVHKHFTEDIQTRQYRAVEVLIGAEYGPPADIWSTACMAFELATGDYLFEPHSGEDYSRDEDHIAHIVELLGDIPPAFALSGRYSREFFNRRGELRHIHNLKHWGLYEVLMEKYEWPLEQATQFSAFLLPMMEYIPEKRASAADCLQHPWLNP
Sequence of Phosphatidylinositol 4-kinase beta (Homo sapiens) (Q9UBF8 2-816 limits assumed): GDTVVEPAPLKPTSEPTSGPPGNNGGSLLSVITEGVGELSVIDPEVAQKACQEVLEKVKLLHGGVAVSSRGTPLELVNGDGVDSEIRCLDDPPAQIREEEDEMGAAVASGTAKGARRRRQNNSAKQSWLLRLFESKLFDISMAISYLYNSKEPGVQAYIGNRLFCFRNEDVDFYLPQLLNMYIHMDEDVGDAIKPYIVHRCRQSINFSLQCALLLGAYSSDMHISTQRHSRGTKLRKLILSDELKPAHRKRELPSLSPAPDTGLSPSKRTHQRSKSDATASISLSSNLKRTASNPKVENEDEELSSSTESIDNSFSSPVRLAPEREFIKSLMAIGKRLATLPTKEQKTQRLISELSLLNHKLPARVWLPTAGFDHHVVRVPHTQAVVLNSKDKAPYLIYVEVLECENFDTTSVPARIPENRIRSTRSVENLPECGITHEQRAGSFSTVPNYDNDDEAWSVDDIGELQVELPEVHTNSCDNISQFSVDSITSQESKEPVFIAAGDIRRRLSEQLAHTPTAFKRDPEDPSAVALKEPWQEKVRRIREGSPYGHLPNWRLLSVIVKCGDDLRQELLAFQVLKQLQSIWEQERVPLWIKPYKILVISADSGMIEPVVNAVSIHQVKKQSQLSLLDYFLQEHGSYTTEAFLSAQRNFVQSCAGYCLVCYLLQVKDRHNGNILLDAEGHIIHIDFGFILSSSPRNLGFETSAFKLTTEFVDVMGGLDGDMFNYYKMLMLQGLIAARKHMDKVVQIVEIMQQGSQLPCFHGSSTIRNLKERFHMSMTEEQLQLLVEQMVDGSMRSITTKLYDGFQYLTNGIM
Sequence of SRSF protein kinase 1 (Homo sapiens) (Q96SB4 whole entry): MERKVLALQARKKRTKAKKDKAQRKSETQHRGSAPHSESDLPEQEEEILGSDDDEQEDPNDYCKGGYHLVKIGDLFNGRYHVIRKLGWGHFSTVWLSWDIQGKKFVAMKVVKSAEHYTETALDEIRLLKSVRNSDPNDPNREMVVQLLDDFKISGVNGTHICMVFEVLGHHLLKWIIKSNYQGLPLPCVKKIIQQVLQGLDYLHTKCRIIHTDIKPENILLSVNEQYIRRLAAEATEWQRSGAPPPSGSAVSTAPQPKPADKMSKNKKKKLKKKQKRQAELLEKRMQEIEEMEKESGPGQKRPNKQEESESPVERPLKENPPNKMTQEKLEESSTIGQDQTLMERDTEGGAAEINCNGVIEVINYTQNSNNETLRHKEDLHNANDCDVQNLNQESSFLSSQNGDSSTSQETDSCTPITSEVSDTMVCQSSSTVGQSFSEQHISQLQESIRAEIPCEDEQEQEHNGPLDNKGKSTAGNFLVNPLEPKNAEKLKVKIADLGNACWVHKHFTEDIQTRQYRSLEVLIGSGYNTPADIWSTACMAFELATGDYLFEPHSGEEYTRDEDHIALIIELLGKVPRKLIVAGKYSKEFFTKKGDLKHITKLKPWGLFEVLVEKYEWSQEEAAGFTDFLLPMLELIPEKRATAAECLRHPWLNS
Sequence of Phosphatidylinositol 4,5-bisphosphate 3-kinase catalytic subunit alpha isoform (Homo sapiens) (P42336 whole entry, canonical isoform): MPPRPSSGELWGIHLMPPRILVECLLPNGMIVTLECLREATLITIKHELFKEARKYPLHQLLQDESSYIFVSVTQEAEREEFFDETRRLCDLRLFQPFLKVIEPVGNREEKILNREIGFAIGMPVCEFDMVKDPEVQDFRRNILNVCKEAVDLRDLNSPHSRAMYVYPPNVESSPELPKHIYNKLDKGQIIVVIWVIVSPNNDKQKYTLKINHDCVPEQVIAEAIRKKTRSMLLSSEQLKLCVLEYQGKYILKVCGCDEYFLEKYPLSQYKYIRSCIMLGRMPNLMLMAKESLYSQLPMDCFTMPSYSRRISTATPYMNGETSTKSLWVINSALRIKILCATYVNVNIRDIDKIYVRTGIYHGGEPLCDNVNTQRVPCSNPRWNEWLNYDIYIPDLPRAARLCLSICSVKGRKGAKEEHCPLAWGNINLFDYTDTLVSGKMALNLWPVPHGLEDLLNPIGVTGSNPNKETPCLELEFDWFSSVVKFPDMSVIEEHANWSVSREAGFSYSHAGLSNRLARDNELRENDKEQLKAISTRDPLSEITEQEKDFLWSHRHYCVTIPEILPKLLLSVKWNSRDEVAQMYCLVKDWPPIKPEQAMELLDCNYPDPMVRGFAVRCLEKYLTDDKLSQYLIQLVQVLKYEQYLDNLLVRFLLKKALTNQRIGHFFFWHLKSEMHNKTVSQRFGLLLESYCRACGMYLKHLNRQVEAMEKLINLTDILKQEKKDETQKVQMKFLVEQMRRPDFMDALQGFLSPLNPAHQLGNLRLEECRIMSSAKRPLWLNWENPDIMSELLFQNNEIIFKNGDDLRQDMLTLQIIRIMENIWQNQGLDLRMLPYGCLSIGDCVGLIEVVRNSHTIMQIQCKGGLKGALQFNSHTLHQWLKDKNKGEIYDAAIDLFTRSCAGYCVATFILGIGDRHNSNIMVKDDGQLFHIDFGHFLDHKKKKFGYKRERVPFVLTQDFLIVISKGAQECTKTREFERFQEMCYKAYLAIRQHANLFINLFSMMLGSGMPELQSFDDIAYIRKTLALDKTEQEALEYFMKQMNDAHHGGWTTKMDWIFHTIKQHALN

In general, inhibition refers to the change of the read-out against control, counted positive when it falls. On to `CCn1c(-c2nonc2N)nc2c(C#CC(C)(C)O)nc(OC[C@@H](N)c3ccccc3)cc21`, for which the inhibition in assay [1] is 1.84%; in assay [2] it was 0.05%; in assay [3], 3.01%; in assay [4] it was 1.93%; in assay [5], 1.14%; in assay [6], -1.91%. Also, the inhibition in [7] was 1.34%; in assay [8] it was -0.23%; in assay [9], -0.87%; in assay [10], -1.46%; in assay [11], -0.24%; in assay [12], 0.57%. Further, the inhibition is -0.56% in [13]; -3.76% in assay [14]; -3.41% in assay [15]; -2.59% in assay [16]; -3.08% in assay [17]; 0.16% in assay [18]. For the same compound, the results for the inhibition in assay [19] and in assay [20] were 2.95% and 0.21%, respectively.
With `c1cnn2ncc(-c3ccnc(Nc4ccc5c(c4)OCCO5)n3)c2c1`, the inhibition in assay [1] was 12%; in assay [2] it was -0.61%; in assay [3], 1.61%; in assay [4], 7.07%; in [5], 13.3%; in assay [6] it was 3.66%. In addition, the inhibition in assay [7] was determined as 9.95%; in [8], 4.89%; in assay [9], 16.3%; in assay [10], 0.48%; in assay [11], 6.13%; in [12], 0.05%. The inhibition stood at 2.88% in assay [13]; 7.25% in assay [14]; 30.2% in [15]; 4.69% in assay [16]; 26.1% in [17]; 1.98% in assay [18]. In addition, the results for the inhibition in [19] and in assay [20] were 9.37% and 1.6%, respectively.
Turning to `COC(=O)Nc1nc2cc(Oc3ccc(NC(=O)Nc4cccc(C(=O)O)c4)cc3)ccc2[nH]1`, the inhibition in assay [1] is 2.25%; in [2] it was 1.98%; in assay [3], 3.99%; in assay [4], -1.1%; in assay [5] it was 1.12%; in [6], 0.94%. Moreover, the inhibition is -1.18% in [7]; -0.17% in assay [8]; -0.69% in [9]; 0.51% in assay [10]; -0.37% in [11]; -0.09% in assay [12]. For the same compound, the inhibition in assay [13] was 3.15%; in assay [14], -0.54%; in [15], -3.19%; in [16], -1.33%; in [17] it was -1.97%; in assay [18] it was 2.72%. In addition, the inhibition in assay [19] is -1.03%; in assay [20] it was 0.94%.
With `CN1CCC(C(=O)Nc2n[nH]c3nnc(-c4ccccc4)cc23)CC1`, the inhibition in assay [1] was 7.39%; in assay [2], -1.72%; in assay [3], -1.01%; in assay [4] it was 2.08%; in assay [5], 5.41%; in [6] it was 5.95%. Further, the inhibition in assay [7] was 5.33%; in [8], 1.73%; in assay [9], 5.59%; in [10], 3.05%; in assay [11], 3.34%; in [12], -2.38%. Also, the inhibition in assay [13] is -0.73%; in assay [14], 4.88%; in assay [15], 4.26%; in [16], 1.61%; in [17], 1.12%; in assay [20] it was 1.63%.
Take `Nc1nc(-c2ccc3c(c2)C(=Cc2cc(Br)c(O)c(Br)c2)C(=O)N3)cs1`: the inhibition is 1.82% in assay [1]; -2.97% in assay [2]; -1.79% in [3]; 1.75% in assay [4]; -0.33% in [5]; -2.08% in assay [6]. Besides, the inhibition in [7] was 2.83%; in assay [8], -2.1%; in [9] it was -1.28%; in [10] it was -1.72%; in assay [11] it was -1.45%; in assay [12], 1.08%. Besides, the inhibition in [13] turned out to be 1.39%; in assay [14], 0.41%; in assay [15], 24.5%; in assay [18] it was 36.1%; in assay [19], 71.6%; in [20], 2.04%.
Take `Cc1nn(C)c2cc(N(C)c3ccnc(Nc4cccc(S(N)(=O)=O)c4)n3)ccc12`: the inhibition is 0.11% in [1]; -3.4% in assay [2]; -1.66% in [3]; 4.32% in assay [4]; 19.7% in [5]; 3.77% in assay [6]. Also, the inhibition is 25.1% in assay [7]; 1.54% in assay [8]; 4.16% in assay [9]; -0.41% in [10]; 2.2% in assay [11]; -1.51% in assay [12]. The inhibition in [13] was -1.14%; in [14], 6.6%; in assay [15], 30.8%; in [16], 10.5%; in assay [17], 53.8%; in assay [19], -0.74%. Further, the inhibition in [20] was -0.2%.
As for `[O-][S+]1CCN(Cc2ccc(-c3ccc4ncnc(Nc5ccc(OCc6ccccc6)c(F)c5)c4c3)o2)CC1`, the inhibition was -0.07% in assay [1]; -1.09% in assay [2]; -1.23% in assay [3]; 1.59% in assay [4]; 8.77% in [5]; 3.66% in [6]. The inhibition is 6.24% in assay [7]; -1.08% in [8]; 3.34% in assay [9]; 0.27% in assay [10]; 2.56% in assay [11]; -2.36% in assay [12]. The inhibition in assay [13] is -4.42%; in [14], 1.82%; in [15] it was 3.14%; in assay [16], 2.61%; in [17], 5.44%; in [18] it was -0.3%. In addition, the inhibition in assay [19] is -1.35%; in assay [20], -0.6%.
